# Measurements reported in PubChem BioAssay (NCI).
# Compounds without any hit were thinned out: in the full panel of roughly 83,000, 20% have a hit.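 The endpoint reported here, percent growth, reads 100 for growth as untreated, 0 for no net growth and -100 for all cells dead.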 A number with no mark means an inactive call. Calls of active or inactive are those of the source.
# Tested on: HCC-2998 colon
# Assay: NCI-60 one-dose screen, 48 h (100 = growth as untreated, 0 = no growth, -100 = all killed)
# Conditions: 10 µM unless noted
# Method: Growth inhibition of the HCC-2998 human tumor cell line is measured as a screen for anti-cancer activity. Cells are grown in 96 well plates and exposed to the test compound for 48 hours. Compounds are tested at a single concentration, which is 10^-5 M for most compounds. The reported endpoint is percent growth (GI% or GIPRCNT), where numbers from 0 - 100% represent growth inhibition, and numbers from -100% - 0 represent cell death. For example, a value of 40 represents 60% growth inhibition. A value of 0 means no net growth occurred over the course of the experiment. A value of -40 indicates 40% of cells at the beginning of the experiment died by the end of the experiment. A value of -100 means all cells are dead at the end of the experiment.
# NCI-60 Human Tumor Cell Lines Screen was performed using the standard one-dose NCI protocol, which is described in more detail at https://dtp.cancer.gov/discovery_development/nci-60/default.htm.
# Compounds with GIPRCNT values below 10 were considered active. Activity score was based on GIPRCNT using the following formula: […]
# Score is 0 for GIPRCNT values of 100 or above, 50 for GIPRCNT values of 0, and 100 for GIPRCNT values of -100.
row,SMILES,growth
1,O=C(Nc1cccc(-n2ccc3c(NC(=O)c4ccccc4)ncnc32)c1)Nc1ccc(Cl)c(C(F)(F)F)c1,40.8%
2,O=C1OC(c2ccc(-c3ccccc3)cc2)=C/C1=C/C=C/c1ccccc1,106%
3,C[C@]12O[C@H]1[C@H](O)c1c(cc(O)c3c1C(=O)c1cccc(O)c1-3)C2=O,112%
4,COc1ccc(/C=C2/C(=O)Nc3cc(Cl)c(-c4csc(N)n4)cc32)cc1,77.3%
5,C[C@]12CC[C@@H]3c4ccc(O)c(N)c4CC[C@H]3[C@@H]1CC[C@@H]2O,120%
6,O=C(Nc1ccc(F)cc1)Nc1ccc(Br)c(C(F)(F)F)c1,11.8%
7,CN(C)CC/C=C1\c2ccccc2Sc2ccc(Cl)cc21,27.4%
8,CC(C)(C)OC(=O)N1CCN(CCn2cc(C(F)(F)F)c3c(Cl)ncnc32)CC1,86.1%
9,CCOc1ccccc1C(=O)N1CCN(c2cc(Cl)cc(Cl)c2)CC1,16.4%
10,CC1=C[S+](c2ccccc2)c2cccc3cc4ccccc4c1c23 (stereo not given),-89.4% (active)
11,NC(=O)C1=C[C@H]2[C@H]3C=C[C@@]2(O)C(=O)O[C@@H]3O1,91.6%
12,COc1ccccc1C(OC(C)=O)OC(C)=O,105%
13,CCCN1C(=O)CSC1=Nc1ccc2cc3ccc(N=C4SCC(=O)N4CCC)cc3nc2c1,64.2%
14,CN1CCN(C(=O)/C=C/c2ccc([N+](=O)[O-])o2)CC1,103%
15,Clc1ccc(CN2COc3c(ccc4cccnc34)C2)cc1Cl,-25.4% (active)
16,COc1cc(-c2nc3sc(C)cn3c2/C=C2\C(=O)Nc3ccccc32)c(Br)c(OC)c1OC,97%
17,COc1cccc(-c2nc3sccn3c2-c2ccnc(NCCNC(=O)Nc3cccc(C(F)(F)F)c3)n2)c1,40.8%
18,O=C(Nc1cccc(-n2ccc3c(NC(=O)c4ccccc4)nccc32)c1)c1cccc(C(F)(F)F)c1,31.8%
19,Nc1ncnc2c1c(-c1ccc(Oc3ccccc3)cc1)nn2C[C@@H]1SSC[C@H]1O,88.4%
20,Nc1c(C(=O)O)[nH]c(=O)[nH]c1=O,105%

row,SMILES,growth
1,O=C(C[n+]1ccccc1Cl)c1ccc2c(c1)CCCC2,103%
2,Cc1cc2nc(-c3c(N)ncc(C#N)c3-c3ccc(Cl)cc3)[nH]c2cc1C,65.4%
3,Cc1cccc(NC(=O)CCc2ccc(N3C(N)=NC(N)=NC3(C)C)cc2)c1,33.3%
4,CC(=O)c1cc2c(N)c(C(=O)Nc3cccc(Cl)c3)sc2nc1C,85.3%
5,NN=C(c1ccc(Cl)cc1)c1ccc(Cl)cc1,96%
6,Cc1cn(C2CC(N=[N+]=[N-])C(COP(=O)(O)OP(=O)(O)OP(=O)(O)O)O2)c(=O)[nH]c1=O (stereo not given),97.6%
7,O=C(CNc1cccnc1)Nc1ccc(C(=O)/C=C/c2ccc(Cl)cc2)cc1,86.2%
8,CN(C)c1ccc(/C=N/n2c(-c3cc(F)c(Cl)cc3Cl)nn(CN3CCOCC3)c2=S)cc1,111%
9,Cc1ccc(Cn2cc(COc3ccc4c5ccnc(C)c5n(CCCc5ccccc5)c4c3)nn2)cc1,102%
10,COc1ccc(-c2nn(-c3ccc(NC(=O)Nc4ccc(Cl)c(Cl)c4)cc3)cc2-c2ccncc2)cc1Cl,10.4%
11,COc1cccc(-c2nc3sccn3c2-c2ccnc(NCCNC(=O)c3ccccc3)n2)c1,114%
12,COc1cc(Cn2cc3c(c2)-c2onc(CO)c2CC3)cc(OC)c1OC,101%
13,CC(C)(C)C(=O)Nc1nc2c(s1)CCc1ccn(S(=O)(=O)c3ccccc3)c1-2,100%
14,COc1cc([C@@H]2c3cc4c(cc3C(OC3O[C@@H]5COC(C)O[C@H]5[C@H](O)[C@H]3O)C3COC(=O)[C@@H]32)OCO4)cc(OC)c1O (stereo not given in full),38.7%
15,Cc1ccc2c(c1)Nc1ccc(C)cc1C2(C)C,104%
16,COc1ccc(CNc2nc3ccccc3c3c(=O)c4ccccc4sc23)cc1OC,94%
17,COc1ccc(C(=O)NC(=O)Nc2ccc3c(c2)NC(=O)/C3=C\c2[nH]c(C)c(CCC(=O)O)c2C)c(F)c1,46.8%
18,Cc1ccc(-c2nc3c(N=Nc4ccc(S(N)(=O)=O)cc4)c(N)nn3c(N)c2C#N)cc1,52.4%
19,COc1cc(/C=C/C(=O)c2c(C)[n+]([O-])c3ccccc3[n+]2[O-])ccc1O,116%
20,C[C@H]1C=C(C[C@@H](O)CCCCCCCCCC[C@@H](O)[C@H]2CCC(=O)O2)C(=O)O1,97.7%
